# Laboratory results reported in PubChem BioAssay (Tox21).
# A number with no mark means an inactive call. Inconclusive results are not listed. Where a call stands in place of a potency, no number is given. The source made the active and inactive calls. Unless noted, the call rests on the fitted dose curve; in most records, active means well fitted curve in the direction sought with a large enough effect in the repeat runs; inconclusive means weak or mixed curves; inactive means no such curve, though single readings can be large; an effect the other way counts as inactive or inconclusive.
# Tests used:
# [1] = A CellTox Green Cytotoxicity Assay to monitor cytotoxicity in HepG2 cells - 0 hour (AID 1224882); further: nearly all actives have a fitted effect of over 35% in size
# Summary of the method: (§1)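 Read-out is fluorescence of a cyanine dye excluded from live cells that stains DNA of dead HepG2 cells, with signal proportional to cytotoxicity. Plates were read at 0, 8, 16, 24, 32 and 40 h after compound addition.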
# [2] = A CellTox Green Cytotoxicity Assay to monitor cytotoxicity in HepG2 cells - 32 hour (AID 1224883); further: nearly all actives have a fitted effect of over 50% in size
# Summary of the method: as §1
# [3] = A CellTox Green Cytotoxicity Assay to monitor cytotoxicity in HEK293 cells - 8 hour (AID 1224884); further: nearly all actives have a fitted effect of over 35% in size
# Summary of the method: (§2)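 Nonlytic real-time cytotoxicity: HEK293 + CellTox Green reagent plated, 5 h preincubation, pintool compound addition (23 nL in DMSO), 37 C for 40 h, fluorescence measured at successive time points.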
# [4] = qHTS RealTime-Glo MT Cell Viability Assay in HepG2 cells - 16 hour (AID 1224885); further: nearly all actives have a fitted effect of over 50% in size
# Summary of the method: (§3)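 HepG2 suspension premixed with RealTime-Glo reagents is plated at 600 cells per well and left 5 h at 37 C/5% CO2. Compounds in DMSO then go in, and bioluminescence reflecting viable cell number is recorded over 40 h.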
# [5] = qHTS RealTime-Glo MT Cell Viability Assay in HEK293 cells - 24 hour (AID 1224886); further: top concentration of the series differs between compounds; nearly all actives have a fitted effect of over 50% in size
# Summary of the method: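 Reads taken at 0, 8, 16, 24, 32 and 40 h from the same wells. HEK293 cells (600/well) carried RealTime-Glo reagents from seeding, with compound added after a 5 h settle at 37 C.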
# [6] = qHTS RealTime-Glo MT Cell Viability Assay in HEK293 cells - 8 hour (AID 1224887); further: top concentration of the series differs between compounds; nearly all actives have a fitted effect of over 50% in size
# Summary of the method: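 Cells were seeded together with NanoLuc luciferase and a prosubstrate that viable cells reduce to a luciferase substrate. After a 5 h incubation at 37 C/5% CO2, compounds were added and luminescence was measured repeatedly during 40 h of treatment.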
# [7] = qHTS RealTime-Glo MT Cell Viability Assay in HepG2 cells - 0 hour (AID 1224889); further: nearly all actives have a fitted effect of over 50% in size
# Summary of the method: as §3
# [8] = A CellTox Green Cytotoxicity Assay to monitor cytotoxicity in HepG2 cells - 8 hour (AID 1224890); further: nearly all actives have a fitted effect of over 45% in size
# Summary of the method: as §1
# [9] = qHTS assay to identify small molecule antagonists of the estrogen receptor alpha (ER-alpha) signaling pathway using the BG1 cell line in the presence of 0.1 nM 17-beta-estradiol - cell viability counter screen (AID 1259241); further: nearly all actives have a fitted effect of over 40% in size; further: potency means the concentration at half of the fitted maximal effect
# Summary of the method: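 CellTiter-Fluor read (30 min, 37C) on ER-alpha/ERE-luc VM7Luc4E2 cells; 22 hr compound treatment; agonist 0.1 nM E2 final; same-well multiplex.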
# [10] = qHTS assay to identify small molecule antagonists of the androgen receptor (AR) signaling pathway using the MDA cell line in the presence of 0.5 nM R1881 - cell viability counter screen (AID 1259242); further: nearly all actives have a fitted effect of over 45% in size; further: potency means the concentration at half of the fitted maximal effect
# Summary of the method: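 Counter screen for cytotoxicity run in the same wells as the AR antagonist reporter screen: MDA-kb2 cells were treated 16 hr with test compounds and 0.5 nM R1881, then live-cell protease activity was measured by fluorescence.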
# [11] = qHTS assay to identify small molecule phospholipidosis (PLD) inducers (AID 1259344; active means well fitted curve in the direction sought with a large enough effect; an effect the other way counts as inactive or inconclusive)
# Summary of the method: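 HepG2 cells on collagen I, attached 4 h at 37 C, were co-treated with compound and LipidTOX Red dye for 24 h at 37 C, then fixed with paraformaldehyde plus Hoechst 33342 and imaged by high-content microscopy for phospholipid accumulation.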
# [12] = qHTS assay to identify small molecule HDAC inhibitors (AID 1259364); further: nearly all actives have a fitted effect of over 45% in size; further: potency means the concentration at half of the fitted maximal effect; on activity change, negative = inhibition: top concentration of the series differs between compounds
# Summary of the method: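 Luminescence from a cell-permeant luminogenic class I/II HDAC substrate reports endogenous deacetylase activity in intact HCT-116 cells treated with compounds for 2 h.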
# [13] = qHTS assay to identify small molecule antagonists of the sonic hedgehog signaling (Shh) pathway - cell viability counter screen (AID 1259367); further: nearly all actives have a fitted effect of over 55% in size; further: potency means the concentration at half of the fitted maximal effect
# Summary of the method: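 NIH/3T3-derived Gli1-Luc reporter cells (2,000 per well) rested 4 hr at 37 C, then received DMSO compounds plus conditioned medium. After 23 hr of treatment, CellTiter-Fluor was added for 1 hr at 37C and fluorescence read.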
# [14] = qHTS assay to identify small molecule agonists of the sonic hedgehog signaling (Shh) pathway (AID 1259368; calls by dose curve;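 further: NIH/3T3-derived 3T3Gli1-Luc cells carrying a stable Gli1-driven firefly luciferase reporter; series mostly up to about 92 µM; nearly all actives have a fitted effect of over 15% in size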)
# Summary of the method: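 3T3Gli1-Luc (NIH/3T3 clone, stable Gli1-Luc); 4 hr pre-incubation, then cpd in DMSO 24 hr, 37 C/5% CO2; luciferase reagent 30 min RT; luminescence.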
# [15] = qHTS assay to identify small molecule antagonists of the sonic hedgehog signaling (Shh) pathway (AID 1259369; calls by dose curve; further: nearly all actives have a fitted effect of over 45% in size)
# Summary of the method: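 3T3Gli1-Luc, conditioned-medium-stimulated, 24hr cpd, 37C/5% CO2; Gli1-driven firefly Luc luminescence after 30min RT with luciferase reagent. Cells plated 4hr before cpd.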
# [16] = A CellTox Green Cytotoxicity Assay to monitor cytotoxicity in HEK293 cells - 16 hour (AID 1224888); further: nearly all actives have a fitted effect of over 35% in size
# Summary of the method: as §2
# [17] = molecular target: Estrogen receptor (Homo sapiens) (UniProt P03372); experiment: qHTS assay to identify small molecule antagonists of the estrogen receptor alpha (ER-alpha) signaling pathway using the BG1 cell line in the presence of 0.1 nM 17-beta-estradiol (AID 1259244); further: nearly all actives have a fitted effect of over 50% in size
# Summary of the method: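 Cells: VM7Luc4E2, endogenous ER-alpha, 4x ERE-luc stable. Pre-culture 5 d, phenol red-free, charcoal-stripped FBS. Plated 24 h, compound + E2 0.1 nM final, 22 h 37C/5% CO2. Readout ONE-Glo luminescence.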
# [18] = qHTS assay to identify small molecule HDAC inhibitors - cell viability counter screen (AID 1259365)
# Summary of the method: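 To flag cytotoxic hits, 1,500 wild-type HCT-116 cells per well, plated the day before, receive test compounds for 2hr at 37 C before CellTiter-Glo reagent and a luminescence read.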
# [19] = qHTS assay to identify small molecule agonists of the sonic hedgehog signaling (Shh) pathway - cell viability counter screen (AID 1259366); further: nearly all actives have a fitted effect of over 50% in size
# Summary of the method: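 Fluorescence from CellTiter-Fluor reports live cells in this counter screen. NIH/3T3-derived Gli1-Luc reporter cells receive test compounds for 24hr at 37C; reagent goes in at 23hr.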
# Sequence of Estrogen receptor (Homo sapiens) (P03372 whole entry, looked up): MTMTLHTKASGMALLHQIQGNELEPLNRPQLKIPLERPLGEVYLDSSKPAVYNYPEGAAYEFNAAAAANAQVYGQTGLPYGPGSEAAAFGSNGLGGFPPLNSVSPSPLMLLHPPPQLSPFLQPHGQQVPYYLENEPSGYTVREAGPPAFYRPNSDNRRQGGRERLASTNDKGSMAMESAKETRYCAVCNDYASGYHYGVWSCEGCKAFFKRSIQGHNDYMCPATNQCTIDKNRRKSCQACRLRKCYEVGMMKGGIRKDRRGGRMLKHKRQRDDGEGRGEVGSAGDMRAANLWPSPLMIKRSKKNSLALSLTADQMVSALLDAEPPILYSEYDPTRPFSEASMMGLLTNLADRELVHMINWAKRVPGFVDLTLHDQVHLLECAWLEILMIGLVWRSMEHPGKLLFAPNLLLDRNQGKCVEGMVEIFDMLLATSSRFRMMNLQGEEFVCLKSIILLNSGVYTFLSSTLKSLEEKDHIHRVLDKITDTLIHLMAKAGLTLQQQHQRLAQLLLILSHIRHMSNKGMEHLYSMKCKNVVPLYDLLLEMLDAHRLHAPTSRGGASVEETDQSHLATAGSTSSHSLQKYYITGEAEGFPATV
structure (smiles),measurement,setting,value
Cc1cccc(C)c1NC(=O)CN1CCCC1,Potency,[1],inactive
same,Potency,[2],inactive
same,Potency,[3],inactive
same,outcome,[4],inactive
same,Potency,[5],inactive
same,Potency,[6],inactive
same,Potency,[7],inactive
same,Potency,[8],inactive
same,Potency,[9],inactive
same,Potency,[10],inactive
same,Potency,[11],inactive
same,Potency,[12],inactive
same,Potency,[13],inactive
same,Potency,[14],inactive
same,Potency,[15],inactive
SCCOCCOCCS,Potency,[1],inactive
same,Potency,[2],inactive
same,Potency,[3],inactive
same,outcome,[4],inactive
same,Potency,[5],inactive
same,Potency,[16],inactive
same,Potency,[7],inactive
same,Potency,[8],inactive
same,Potency,[10],inactive
same,Potency,[17],inactive
same,Potency,[12],inactive
same,outcome,[18],inactive
same,Potency,[19],inactive
same,Potency,[13],inactive
same,Potency,[15],inactive
C=CC(C)(O)CC/C=C(/C)CCC=C(C)C (stereo not drawn),Potency,[1],inactive
same,Potency,[2],inactive
same,Potency,[3],inactive
same,outcome,[4],inactive
same,Potency,[5],inactive
same,Potency,[6],inactive
same,Potency,[7],inactive
same,Potency,[8],inactive
same,Potency,[9],inactive
same,Potency,[10],inactive
same,Potency,[12],inactive
same,outcome,[18],inactive
same,Potency,[19],inactive
same,Potency,[13],inactive
same,Potency,[14],inactive
O=C1c2ccccc2C(=O)C1c1ccc2cc(S(=O)(=O)O)cc(S(=O)(=O)O)c2n1,Potency,[1],inactive
same,Potency,[2],inactive
same,Potency,[3],inactive
same,outcome,[4],inactive
same,Potency,[5],inactive
same,Potency,[16],inactive
same,Potency,[8],inactive
same,Potency,[9],58.9 µM (active)
same,Potency,[10],58.9 µM (active)
same,Potency,[17],inactive
same,Potency,[12],0.589 µM (active)
same,outcome,[18],inactive
same,Potency,[13],29.5 µM (active)
same,Potency,[14],inactive
same,Potency,[15],inactive
O=P(c1ccccc1)(c1ccccc1)c1ccccc1,Potency,[1],inactive
same,Potency,[2],inactive
same,Potency,[3],inactive
same,outcome,[4],inactive
same,Potency,[5],inactive
same,Potency,[6],inactive
same,Potency,[7],inactive
same,Potency,[8],inactive
same,Potency,[9],inactive
same,Potency,[10],inactive
same,Potency,[17],inactive
same,Potency,[12],inactive
same,outcome,[18],inactive
same,Potency,[13],inactive
same,Potency,[14],inactive
same,Potency,[15],inactive
O=C(Cl)c1ccc(F)c(Cl)c1,Potency,[1],inactive
same,Potency,[2],inactive
same,Potency,[3],inactive
same,outcome,[4],inactive
same,Potency,[16],inactive
same,Potency,[7],inactive
same,Potency,[8],inactive
same,Potency,[9],inactive
same,Potency,[10],inactive
same,Potency,[17],inactive
same,Potency,[12],inactive
same,Potency,[19],inactive
same,Potency,[13],inactive
same,Potency,[14],inactive
same,Potency,[15],inactive
CCCCCCCCS,Potency,[1],inactive
same,Potency,[2],inactive
same,Potency,[3],inactive
same,Potency,[5],inactive
same,Potency,[6],inactive
same,Potency,[16],inactive
same,Potency,[7],inactive
same,Potency,[8],inactive
same,Potency,[9],inactive
same,Potency,[10],inactive
same,Potency,[17],inactive
same,Potency,[12],inactive
same,outcome,[18],inactive
same,Potency,[13],inactive
same,Potency,[14],inactive
c1ccc(-c2ccc(-c3ccccc3)cc2)cc1,cytotoxicity,[1],0.432% [at 15.8 µM]
same,cytotoxicity increase,[2],2.09% [at 15.8 µM]
same,cytotoxicity increase,[3],-5.69% [at 15.8 µM]
same,"activity change, negative = cytotoxicity",[5],0.629% [at 15.8 µM]
same,"activity change, negative = cytotoxicity",[6],0.793% [at 15.8 µM]
same,activity change,[16],"-4.6% [at 15.8 µM, stronger effect = higher value]"
same,"activity change, negative = cytotoxicity",[7],-2.66% [at 15.8 µM]
same,cytotoxicity increase,[8],-1.41% [at 15.8 µM]
same,"activity change, negative = cytotoxicity",[9],0.519% [at 19 µM]
same,"viability change, negative = cytotoxic",[10],1.4% [at 19 µM]
same,"activity change, negative = inhibition",[17],56.5% [at 19 µM]
same,Potency,[12],4.45 µM (active)
same,"activity change, negative = cytotoxicity",[18],0.606% [at 19 µM]
same,"viability change, negative = cytotoxic",[19],0.865% [at 19 µM]
same,"viability change, negative = cytotoxic",[13],-1.08% [at 19 µM]
same,activity change,[14],"4.66% [at 18.9 µM, stronger effect = higher value]"
same,"activity change, negative = inhibition",[15],32.6% [at 19 µM]
